This is part of a sample that, as a whole, favours compounds with a hit. Of some 79,000 tested, about 15% had one in any assay. No stated cut-off is given here; in the data, active means growth inhibition above about 70%; inactive means the rest.
Legend:
[1] = NCI Yeast Anticancer Drug Screen. Data for the rad50 strain (AID 155);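 further: 0% = growth of vehicle-only cultures of the same strain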; conditions: S. cerevisiae rad50 strain growth inhibition; at 50.0 µM; stronger effect = higher value
Summary of the method: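 Genetically altered yeast (DNA repair pathway); compound treatment; growth inhibition vs vehicle ctrl.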

[2] = NCI Yeast Anticancer Drug Screen. Data for the mec2-1 strain (AID 157); conditions: S. cerevisiae mec2-1 strain, at 50.0 µM, stronger effect = higher value
Summary of the method: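 Strain: mec2-1 (DNA repair/cell cycle alteration). Compound exposure, then growth measured; inhibition expressed relative to vehicle.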

[3] = NCI Yeast Anticancer Drug Screen. Data for the sgs1 mgt1 strain (AID 161);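 further: 0% = growth of cultures given vehicle only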; conditions: S. cerevisiae sgs1 mgt1 strain, at 50.0 µM, stronger effect = higher value
Summary of the method: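 Test agents were incubated with a DNA-repair-mutant yeast strain. Growth was then read and compared against vehicle-treated controls.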

[4] = NCI Yeast Anticancer Drug Screen. Data for the cln2 rad14 strain (AID 165);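 further: 0% = growth equal to vehicle treated cultures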; conditions: S. cerevisiae cln2 rad14 strain, at 50.0 µM, stronger effect = higher value
Summary of the method: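 Compounds are applied to the cln2 rad14 yeast strain, and growth is then compared with that of vehicle-treated cultures to give inhibition.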

[5] = NCI Yeast Anticancer Drug Screen. Data for the bub3 strain (AID 167); conditions: S. cerevisiae bub3 mutant strain, at 50.0 µM, stronger effect = higher value
Summary of the method: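 Yeast carrying a defined mutation is treated with each compound, and growth is compared with that of vehicle-exposed cells to give inhibition.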

[6] = NCI Yeast Anticancer Drug Screen. Data for the mlh1 rad18 strain (AID 175); conditions: S. cerevisiae mlh1 rad18 strain growth inhibition; at 50.0 µM; stronger effect = higher value
Summary of the method: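 Read-out is yeast growth inhibition, calculated against vehicle-only controls. The compound was applied to a strain engineered with DNA damage repair alterations.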

Measured: growth inhibition

COc1ccc(C(=O)CCC(=O)O)c(C)c1
inactive: [1] 7.45% | [2] 13.1% | [3] -0.85% | [4] 1.55% | [5] 19.6% | [6] 5.25%

O=C(Cc1n[nH]c(=S)nc1CC(=O)c1cccnc1)c1cccnc1
inactive: [1] 7.8% | [2] 12.2% | [3] 16.1% | [4] -1% | [5] 26.8% | [6] 2.7%

N#Cc1ccc(CSC2=C(c3ccc(Cl)cc3)S/C(=C3\SC(SCc4ccc(C#N)cc4)=C(c4ccc(Cl)cc4)S3)S2)cc1
inactive: [1] -16.8% | [2] -15.3% | [3] -19.9% | [4] 7.7% | [5] -8.4% | [6] -25.9%

Cc1ccc(C(=O)Nc2ccc(CP(=O)(O)O)cc2CP(=O)(O)O)cc1NC(=O)c1cccc(N)c1
inactive: [1] -7.3% | [2] -1.95% | [3] 4.4% | [4] 0.4% | [5] 0.8% | [6] -1.25%

CC(C)CNc1ncnc2[nH]ncc12
inactive: [1] -1.75% | [2] -6.2% | [3] -3.55% | [4] -3.35% | [5] 1.2% | [6] -6.2%

SCCNCc1ccco1
inactive: [1] -31.4% | [2] -68.5% | [3] -15.9% | [4] 20.6% | [5] -32.6% | [6] 4.9%

S=C(Nc1ccccc1)N1CCN(c2ccccc2Cl)CC1
inactive: [1] 10.7% | [2] -1.65% | [3] 8.25% | [4] -33.9% | [5] -2.15% | [6] 13.1%

CC(C)CCc1ccc(O)cc1
inactive: [1] 5% | [2] -10.9% | [3] -27.2% | [4] -31.9% | [5] 0.65% | [6] -5.15%

CCCCCCCCCCCCCCNCCCCCCCCCCCCCC
inactive: [1] 21% | [2] -9% | [3] 23.8% | [4] 32.2% | [5] 17.1% | [6] 17.4%

O=C1C(=Cc2ccco2)C(=O)C2CCCCC12 (configuration not stated)
inactive: [1] 6.8% | [2] -9% | [3] -10.8% | [4] 13% | [5] 2.4% | [6] 13.6%

O=C1OI(=O)(O)c2ccccc21 (configuration not stated)
inactive: [1] -4.35% | [2] -5.95% | [3] -7.5% | [4] -36.6% | [5] 5.2% | [6] 2.5%

COc1ccc(Cl)cc1NC(C)=O
inactive: [1] 5.1% | [2] 8.1% | [3] 5.2% | [4] 7.25% | [5] 3.7% | [6] -7.65%

CCN(CC)C1(C(F)C(F)(F)F)OCC2(CO1)COC(C(F)C(F)(F)F)(N(CC)CC)OC2 (configuration not stated)
inactive: [1] -10.1% | [2] -13.4% | [3] -0.4% | [4] 2.3% | [5] 0.8% | [6] 6.6%

CC(C)(C)NCCCCCO
inactive: [1] -11.8% | [2] 17.6% | [3] 16.1% | [4] -8.35% | [5] -5.7% | [6] -16.1%

CC(=O)/C(=C/N1CCNC1=S)C(=O)Nc1ccc(Cl)cc1
inactive: [1] -34.5% | [2] -24% | [3] -39.6% | [4] 0.2% | [5] -39.2% | [6] -26.3%

C=CCc1ccc(OC(=O)CC)c(OC)c1
inactive: [1] -8.1% | [2] -22.4% | [3] -16.4% | [4] -8.75% | [5] -10.8% | [6] -9.95%

c1ccc(-c2nnc(-c3ccccn3)c3c2C[C@@H]2C[C@@H]4Cc5c(-c6ccccn6)nnc(-c6ccccn6)c5[C@@H]4[C@H]32)nc1
inactive: [1] -4.95% | [2] 0.1% | [3] -16.4% | [4] 9.25% | [5] 10.3% | [6] -17.4%

CCCCC(NC(=O)OCc1ccccc1)C(=O)NC(Cc1c[nH]c2ccccc12)C(=O)O (configuration not stated)
inactive: [1] 37.6% | [2] 3.9% | [3] 14.7% | [4] 17.8% | [5] 0.4% | [6] 9.25%

CC1(c2ccc[n+](Cc3ccccc3)c2)OCCO1
inactive: [1] -15.7% | [2] -31.1% | [3] -12.8% | [4] -11.2% | [5] -39.6% | [6] -27.1%

CCc1cc2ccccc2oc1=O
inactive: [1] -1.1% | [2] 3.65% | [3] 0.1% | [4] -18.1% | [5] 1.55% | [6] -5.85%

Cc1ccc(S(=O)(=O)N2CCN(S(=O)(=O)c3ccc(C)cc3)CCN(S(=O)(=O)c3ccc(C)cc3)Cc3cc(Br)c(Br)cc3CN(S(=O)(=O)c3ccc(C)cc3)CC2)cc1
inactive: [1] -24.1% | [2] -6.05% | [3] -23.3% | [4] 17.6% | [5] -3.1% | [6] -10.3%

COC(=O)CCCC(=O)NC1=C(NCc2ccccc2)C(=O)c2ccccc2C1=O
inactive: [1] 10.1% | [2] 12.3% | [3] 33.6% | [4] 13.8% | [5] 32.1% | [6] -0.35%

COc1ccc(NC(=O)C(=O)Cc2nc3ccc([N+](=O)[O-])cc3[nH]c2=O)c(OC)c1
inactive: [1] 9.85% | [2] 14.7% | [3] -3.7% | [4] 3.95% | [5] 6.15% | [6] 22.6%

O=c1c(Cl)c(Cl)cnn1-c1ccc([N+](=O)[O-])cc1[N+](=O)[O-]
inactive: [1] 5.7% | [2] 6.7% | [3] 3.05% | [4] -4.25% | [5] -0.65% | [6] 5.75%

O=S(CC(O)(c1ccccc1)c1ccccc1)c1ccccc1 (configuration not stated)
inactive: [1] 6.55% | [2] 14.4% | [3] 18% | [4] 36.2% | [5] 30.9% | [6] 23.5%

CN1C(=O)C2CSCN2C1=S (configuration not stated)
inactive: [1] -38% | [2] -7.7% | [3] -5.4% | [4] -12.3% | [5] -13.6% | [6] 5.1%

Cc1ccc(N2[C@H]3CCCN3c3ccc(C)cc3[C@@H]2C(F)(F)F)cc1
inactive: [1] 16.3% | [2] 0.8% | [3] 29.5% | [4] -2.25% | [5] -15.5% | [6] 2%

CN(C)/N=N/c1nc2c(c(=O)n(C)c(=O)n2C)n1C
inactive: [1] -2.25% | [2] 20.2% | [3] -8.8% | [4] 5.05% | [5] -5.4% | [6] 15.7%

COC(=O)c1cc(C)ncc1C#N
inactive: [1] 0.45% | [2] 1.15% | [3] -4.7% | [4] 0.3% | [5] 2.95% | [6] 8%

CCCCOC(=O)C1CCCCC1C(=O)OCCCC (configuration not stated)
inactive: [1] -3.7% | [2] 14.8% | [3] -0.45% | [4] 63.1% | [5] 12.2% | [6] -21.4%

O=C(NC1(C(=O)O)CC1c1ccccc1)c1ccccc1 (configuration not stated)
inactive: [1] -1.2% | [2] 21% | [3] 0.05% | [4] -10.2% | [5] 9.05% | [6] 42.8%

CC(=O)OCc1nc2ncnc(N)c2[nH]1
inactive: [1] 0.5% | [2] -5.65% | [3] -11.4% | [4] -52.4% | [5] -3.4% | [6] -4.9%

O=C1/C(=C/c2ccc(Br)cc2)CCC/C1=C\c1ccc(Br)cc1
inactive: [1] 24.2% | [2] 13% | [3] 0.25% | [4] -15.8% | [5] -11.9% | [6] 13.9%

O=S(=O)(Oc1cccc2ccccc12)c1ccccc1
inactive: [1] -2.7% | [2] -2.5% | [3] -5.05% | [4] -5.45% | [5] 0.95% | [6] 8.4%

CN(/N=C/c1ccccn1)C1=NCCN1
inactive: [1] -23.9% | [2] -29.4% | [3] -31.2% | [4] 2.75% | [5] 6.55% | [6] -21.4%

CC/C(=C/c1cccc([N+](=O)[O-])c1)C(=O)O
inactive: [1] -9.3% | [2] -23.9% | [3] 0% | [4] 6.1% | [5] -13.7% | [6] -0.2%

NS(=O)(=O)c1ccc(NC(=O)Nc2ccc(Cl)cc2[N+](=O)[O-])cc1
inactive: [1] -9.5% | [2] 18.6% | [3] 30.1% | [4] -16.7% | [5] 29.9% | [6] 30.4%

COc1ccc(C(=O)c2cc3c(ccc4ccccc43)oc2=O)cc1
inactive: [1] -3.7% | [2] 0.6% | [3] 7.2% | [4] 2.85% | [5] 23.9% | [6] -7.45%

Cc1ccc(N=Nc2ccc(C)cc2NC(=O)c2ccc(Cl)cc2Cl)cc1
inactive: [1] 9.2% | [2] -9.7% | [3] 9.1% | [4] 4.55% | [5] -1.55% | [6] 18.2%

C=C(C)CNCCN
inactive: [1] 36.1% | [2] 22.1% | [3] 6.2% | [4] -0.6% | [5] 26.6% | [6] 16.3%

CCCCCNC(=S)NNC(N)=O
inactive: [1] 4.2% | [2] -0.15% | [3] -12.8% | [4] -0.7% | [5] 5.25% | [6] -0.75%

O=C1CCCCC/C1=C\O
inactive: [1] 2.8% | [2] -12.1% | [3] -10.6% | [4] -11.9% | [5] -23.9% | [6] 5.15%

From PubChem BioAssay (NCI)
